# Experimental data reported in PubChem BioAssay (EPA / NIEHS).
# Activity calls are given as the source filed them. Rule for the calls: active = hit-call score of the fitted dose curve at least 0.9, where 1 is the maximum; inactive = score below 0.9.
# How the values were obtained:
# [1] = target: Bile acid receptor (Homo sapiens) (UniProt Q96RI1); assay: ATG_IR1_CIS: Attagene CIS-FACTORIAL HepG2 Assay for human Nuclear Receptor Subfamily 1 Group H Member 4 (NR1H4), IR1 submotif (AID 2282946); details: IR1 reporter transcription, actives raise or lower the signal
# Sequence of Bile acid receptor (Homo sapiens) (Q96RI1 whole entry, looked up): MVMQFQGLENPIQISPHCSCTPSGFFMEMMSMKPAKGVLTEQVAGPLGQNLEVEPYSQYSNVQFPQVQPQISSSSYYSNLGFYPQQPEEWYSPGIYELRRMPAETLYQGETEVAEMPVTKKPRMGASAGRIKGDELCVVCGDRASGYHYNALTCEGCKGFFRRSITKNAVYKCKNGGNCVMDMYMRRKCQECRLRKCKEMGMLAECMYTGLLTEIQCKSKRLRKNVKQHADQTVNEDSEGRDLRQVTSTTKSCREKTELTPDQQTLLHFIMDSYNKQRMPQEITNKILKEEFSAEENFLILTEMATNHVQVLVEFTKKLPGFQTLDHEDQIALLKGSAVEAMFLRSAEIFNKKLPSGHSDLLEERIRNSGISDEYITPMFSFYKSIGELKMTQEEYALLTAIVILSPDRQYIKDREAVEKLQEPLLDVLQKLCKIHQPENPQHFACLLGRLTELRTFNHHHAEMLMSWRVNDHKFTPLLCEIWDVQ
# Procedure, shortened: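 Transient MRTU transfection, HepG2; 24 h dosing; RNA → RT-PCR → 6-FAM primer extension → HpaI digest → capillary electrophoresis fluorescence. Gain/loss of signal fitted relative to DMSO.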
# [2] = ATG_GRE_CIS: Attagene CIS-FACTORIAL HepG2 Assay for human Glucocorticoid Response Elements (GRE) (AID 2282947); details: HepG2 GRE cis-reporter, Attagene multiplex mRNA; actives raise or lower the signal
# Procedure, shortened: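 Following 24 h chemical exposure of transiently transfected HepG2 cells, total RNA was reverse-transcribed and reporter cDNA amplified, fluorescently labelled and sized by capillary electrophoresis. Signal gain or loss was fitted relative to DMSO vehicle.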
# [3] = ATG_ISRE_CIS: Attagene CIS-FACTORIAL HepG2 Assay for human Interferon Regulatory Factor 1 (IRF1) binding to an Interferon-Stimulated Response Element (ISRE) (AID 2282948); details: HepG2 ISRE cis-reporter (Attagene), mRNA transcription readout; actives raise or lower the signal
# Procedure, shortened: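 Transiently transfected HepG2 cells carrying cis-element reporter units, dosed 24 hours. Reporter mRNA quantified by RT-PCR, fluorescent primer extension, HpaI digestion and capillary electrophoresis. Bidirectional fitting relative to DMSO.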
# [4] = ATG_M_32_CIS: Attagene CIS-FACTORIAL HepG2 Assay for M32 Transcription Factor (Internal Marker) (AID 2282949); details: HepG2 Attagene cis-factorial M32 reporter, mRNA; actives raise or lower the signal;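 note: background control marker of the multiplexed CIS panel rather than a real target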
# Procedure, shortened: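 HepG2 cells transiently transfected with multiplexed cis-regulated reporter units, dosed 24 h. Reporter mRNA quantified by RT-PCR, 6-FAM labelling, HpaI digestion and capillary electrophoresis; bidirectional fit vs DMSO.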
# [5] = ATG_M_06_CIS: Attagene CIS-FACTORIAL HepG2 Assay for M06 Transcription Factor (Internal Marker) (AID 2282950); details: HepG2 Attagene CIS-FACTORIAL M06 internal marker reporter; actives raise or lower the signal
# Procedure, shortened: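 Cells (HepG2, transiently carrying cis-driven reporter units) receive chemical for 24 h before RNA isolation. Reporter cDNA is PCR-amplified, FAM-labelled by primer extension, HpaI-digested and sized on a capillary analyser.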
# [6] = target: Heat shock factor protein 1 (Homo sapiens) (UniProt Q00613); assay: ATG_HSE_CIS: Attagene CIS-FACTORIAL HepG2 Assay for human Heat Shock Transcription Factor 1 (HSE) (AID 2282953); details: HepG2 HSE cis-reporter, Attagene RNA transcription; actives raise or lower the signal
# Sequence of Heat shock factor protein 1 (Homo sapiens) (Q00613 whole entry, looked up): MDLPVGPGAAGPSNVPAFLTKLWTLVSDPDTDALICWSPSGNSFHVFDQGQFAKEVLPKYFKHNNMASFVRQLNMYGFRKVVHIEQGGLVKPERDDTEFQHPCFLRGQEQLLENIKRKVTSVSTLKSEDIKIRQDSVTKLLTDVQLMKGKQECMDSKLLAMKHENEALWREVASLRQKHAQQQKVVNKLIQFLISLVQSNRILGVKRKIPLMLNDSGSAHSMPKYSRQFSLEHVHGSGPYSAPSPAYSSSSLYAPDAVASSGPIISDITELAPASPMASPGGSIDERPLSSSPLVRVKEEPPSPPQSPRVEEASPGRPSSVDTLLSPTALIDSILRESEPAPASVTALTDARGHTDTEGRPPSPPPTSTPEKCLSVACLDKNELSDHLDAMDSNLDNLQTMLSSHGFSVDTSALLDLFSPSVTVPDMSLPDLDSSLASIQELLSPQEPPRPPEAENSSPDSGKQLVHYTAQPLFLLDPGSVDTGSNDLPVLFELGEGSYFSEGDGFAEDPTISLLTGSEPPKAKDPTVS
# Procedure, shortened: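 Liver-derived HepG2 cells carry transiently introduced multiple reporter units governed by cis promoters. Reporter RNA measured 24 h post-dose through reverse transcription, PCR amplification, fluorescent labelling and capillary electrophoresis, normalised to DMSO.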
# [7] = target: Paired box protein Pax-6 (Homo sapiens) (UniProt P26367); assay: ATG_Pax6_CIS: Attagene CIS-FACTORIAL HepG2 Assay for human Paired Box 6 (PAX6) (AID 2282956); details: HepG2 CIS-FACTORIAL PAX6 reporter transcription, RNA readout; actives raise or lower the signal
# Sequence of Paired box protein Pax-6 (Homo sapiens) (P26367 whole entry, looked up): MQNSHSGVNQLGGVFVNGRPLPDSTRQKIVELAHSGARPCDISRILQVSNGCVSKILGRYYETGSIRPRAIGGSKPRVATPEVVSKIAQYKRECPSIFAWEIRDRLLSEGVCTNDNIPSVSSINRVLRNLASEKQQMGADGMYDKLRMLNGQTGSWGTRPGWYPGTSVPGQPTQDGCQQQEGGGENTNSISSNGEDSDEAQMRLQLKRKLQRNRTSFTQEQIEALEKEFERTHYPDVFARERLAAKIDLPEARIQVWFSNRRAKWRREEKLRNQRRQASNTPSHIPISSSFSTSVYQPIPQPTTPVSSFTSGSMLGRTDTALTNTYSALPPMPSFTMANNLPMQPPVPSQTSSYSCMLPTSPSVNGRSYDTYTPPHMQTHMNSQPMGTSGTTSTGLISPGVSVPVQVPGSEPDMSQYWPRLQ
# Procedure, shortened: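 HepG2 cells transiently transfected with cis-promoter-driven multiplexed reporter units sensing endogenous transcription factor activity; 24 h chemical exposure. Reporter mRNA quantified by RT-PCR, 6-FAM labelling, HpaI digestion and capillary electrophoresis; bidirectional fit versus DMSO baseline.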
# [8] = ATG_PXRE_CIS: Attagene CIS-FACTORIAL HepG2 Assay for human Pregnane X Receptor Element (PXRE) (AID 2282957); details: HepG2 Attagene CIS-FACTORIAL PXRE reporter, mRNA; actives raise or lower the signal
# Procedure, shortened: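 Cis-element reporter mRNA in human hepatoma HepG2 cells is measured 24 h post-dosing by RT-PCR, primer-extension labeling and capillary electrophoresis; gain or loss of signal is fitted relative to DMSO.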
# [9] = ATG_PPRE_CIS: Attagene CIS-FACTORIAL HepG2 Assay for human Peroxisome Proliferator-activated Response Element (PPRE) (AID 2282958); details: HepG2 PPRE cis-element reporter, Attagene transcription factor profiling; actives raise or lower the signal
# Procedure, shortened: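 HepG2 cells are transiently transfected with multiplexed cis-promoter reporter units to report endogenous PPAR activity. After 24 h dosing, reporter mRNA is read by RT-PCR and capillary electrophoresis. Fitting is bidirectional against DMSO.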
# [10] = ATG_RORE_CIS: Attagene CIS-FACTORIAL HepG2 Assay for human RAR-related Orphan Receptor Element (RORE) (AID 2282959); details: HepG2 Attagene cis-factorial RORE reporter, mRNA; actives raise or lower the signal
# Procedure, shortened: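 HepG2 cells carrying transiently transfected cis-regulated reporter units; RORE-driven reporter mRNA quantified 24 h post-dosing by RT-PCR, 6-FAM primer extension, HpaI digestion and capillary electrophoresis. Bidirectional fit versus DMSO.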
# [11] = ATG_Sox_CIS: Attagene CIS-FACTORIAL HepG2 Assay for human SRY-box transcription factor (SOX) (AID 2282960); details: HepG2 Attagene cis-factorial SOX reporter, mRNA; actives raise or lower the signal
# Procedure, shortened: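 HepG2 cells transiently transfected with multiple cis-regulated reporter units, then dosed for 24 h. Reporter mRNA quantified by RT-PCR, fluorescent labelling, HpaI digestion and capillary electrophoresis; bidirectional fit versus DMSO.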
# [12] = target: Transcription factor Sp1 (Homo sapiens) (UniProt P08047); assay: ATG_Sp1_CIS: Attagene CIS-FACTORIAL HepG2 Assay for human Specificity Protein 1 (Sp1) (AID 2282961); details: HepG2 Sp1 cis-reporter transcription, actives raise or lower the signal
# Sequence of Transcription factor Sp1 (Homo sapiens) (P08047 whole entry, looked up): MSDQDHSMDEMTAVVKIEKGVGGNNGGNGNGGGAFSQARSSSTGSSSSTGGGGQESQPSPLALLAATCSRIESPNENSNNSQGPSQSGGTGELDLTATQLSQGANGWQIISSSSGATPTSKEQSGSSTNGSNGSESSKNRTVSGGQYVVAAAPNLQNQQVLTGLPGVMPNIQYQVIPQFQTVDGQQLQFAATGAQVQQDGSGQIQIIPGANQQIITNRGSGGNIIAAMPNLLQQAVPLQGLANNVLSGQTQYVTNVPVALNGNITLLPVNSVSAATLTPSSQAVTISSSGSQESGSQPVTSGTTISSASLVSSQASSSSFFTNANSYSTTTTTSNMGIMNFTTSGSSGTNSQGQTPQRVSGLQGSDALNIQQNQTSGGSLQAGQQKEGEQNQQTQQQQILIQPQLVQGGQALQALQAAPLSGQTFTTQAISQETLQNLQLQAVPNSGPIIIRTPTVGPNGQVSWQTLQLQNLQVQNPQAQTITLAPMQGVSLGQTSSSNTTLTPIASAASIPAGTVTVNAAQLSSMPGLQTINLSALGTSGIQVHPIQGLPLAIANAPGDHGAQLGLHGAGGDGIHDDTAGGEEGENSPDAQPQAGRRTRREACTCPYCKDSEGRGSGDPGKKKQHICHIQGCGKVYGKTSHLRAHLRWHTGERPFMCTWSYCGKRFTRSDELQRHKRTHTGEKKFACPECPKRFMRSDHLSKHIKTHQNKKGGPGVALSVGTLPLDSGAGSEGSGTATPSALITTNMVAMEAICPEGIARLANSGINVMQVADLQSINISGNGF
# Procedure, shortened: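 HepG2 cells transiently transfected with multiplexed cis-regulated reporter constructs, chemical exposure 24 h. Reporter mRNA quantified by RT-PCR with capillary electrophoresis; bidirectional fit relative to DMSO.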
# [13] = ATG_SREBP_CIS: Attagene CIS-FACTORIAL HepG2 Assay for human Sterol Regulatory Element Binding (SREBP) (AID 2282962); details: HepG2 Attagene cis-factorial SREBP reporter, mRNA; actives raise or lower the signal
# Procedure, shortened: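 HepG2 cells transiently transfected with multiplexed cis-promoter reporter units sensing endogenous transcription factors; reporter mRNA measured 24 h after dosing by RT-PCR, 6-FAM labeling, HpaI digestion and capillary electrophoresis. Bidirectional fit versus DMSO.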
# [14] = target: Signal transducer and activator of transcription 3 (Homo sapiens) (UniProt P40763); assay: ATG_STAT3_CIS: Attagene CIS-FACTORIAL HepG2 Assay for human Signal Transducer and Activator of Transcription 3 (STAT3) (AID 2282963); details: HepG2, Attagene cis-factorial STAT3 reporter transcription; actives raise or lower the signal
# Sequence of Signal transducer and activator of transcription 3 (Homo sapiens) (P40763 whole entry, looked up): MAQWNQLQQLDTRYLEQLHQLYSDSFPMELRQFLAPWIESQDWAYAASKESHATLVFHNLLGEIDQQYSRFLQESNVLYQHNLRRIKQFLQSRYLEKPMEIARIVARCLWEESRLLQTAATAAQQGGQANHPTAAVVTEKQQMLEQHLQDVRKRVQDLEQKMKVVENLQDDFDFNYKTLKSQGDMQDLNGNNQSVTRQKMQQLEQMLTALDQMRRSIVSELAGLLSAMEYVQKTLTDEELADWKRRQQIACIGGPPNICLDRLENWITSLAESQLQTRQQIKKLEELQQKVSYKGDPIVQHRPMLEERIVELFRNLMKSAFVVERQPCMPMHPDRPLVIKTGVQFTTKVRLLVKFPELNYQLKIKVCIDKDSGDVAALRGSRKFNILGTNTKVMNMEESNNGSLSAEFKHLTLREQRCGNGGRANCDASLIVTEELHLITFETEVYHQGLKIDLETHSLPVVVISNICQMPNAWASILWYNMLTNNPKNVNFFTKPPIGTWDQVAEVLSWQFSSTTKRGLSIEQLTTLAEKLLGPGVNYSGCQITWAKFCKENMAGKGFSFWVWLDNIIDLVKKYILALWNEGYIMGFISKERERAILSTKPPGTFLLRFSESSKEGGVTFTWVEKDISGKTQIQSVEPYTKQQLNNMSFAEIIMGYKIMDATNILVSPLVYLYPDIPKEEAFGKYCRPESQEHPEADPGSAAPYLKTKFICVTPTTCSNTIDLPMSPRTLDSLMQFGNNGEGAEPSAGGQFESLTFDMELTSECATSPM
# Procedure, shortened: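 Transcript-level reporter assay. HepG2 transient MRTU transfection, 24 h exposure, fluorescence detection after RT-PCR and CE; DMSO baseline.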
# [15] = ATG_TA_CIS: Attagene CIS-FACTORIAL HepG2 Assay for human TA Basal Promoter (AID 2282964); details: HepG2 Attagene CIS-factorial TA basal promoter reporter; actives raise or lower the signal
# Procedure, shortened: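 Background internal-marker endpoint from a 52-component HepG2 cis-reporter panel. Cells treated 24 h; reporter transcripts quantified via RT-PCR and CE fluorescence against DMSO baseline.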
# [16] = ATG_TCF_b_cat_CIS: Attagene CIS-FACTORIAL HepG2 Assay for human T-Cell-Factor with beta-catenin (TCF/b-cat) (AID 2282965); details: HepG2 TCF/beta-catenin cis-reporter transcription, actives raise or lower the signal
# Procedure, shortened: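 In this cis-format system, transfected HepG2 cells report endogenous transcription factor activity. Readout after 24 h exposure is reporter transcript abundance from RT-PCR and capillary electrophoresis, analysed for gain or loss of signal versus DMSO.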
# [17] = target: Hepatocyte nuclear factor 6 (Homo sapiens) (UniProt Q9UBC0); assay: ATG_HNF6_CIS: Attagene CIS-FACTORIAL HepG2 Assay for human Hepatocyte Nuclear Factor 6 (HNF6) (AID 2282952); details: HepG2 Attagene cis-factorial HNF6 reporter transcription; actives raise or lower the signal
# Sequence of Hepatocyte nuclear factor 6 (Homo sapiens) (Q9UBC0 whole entry, looked up): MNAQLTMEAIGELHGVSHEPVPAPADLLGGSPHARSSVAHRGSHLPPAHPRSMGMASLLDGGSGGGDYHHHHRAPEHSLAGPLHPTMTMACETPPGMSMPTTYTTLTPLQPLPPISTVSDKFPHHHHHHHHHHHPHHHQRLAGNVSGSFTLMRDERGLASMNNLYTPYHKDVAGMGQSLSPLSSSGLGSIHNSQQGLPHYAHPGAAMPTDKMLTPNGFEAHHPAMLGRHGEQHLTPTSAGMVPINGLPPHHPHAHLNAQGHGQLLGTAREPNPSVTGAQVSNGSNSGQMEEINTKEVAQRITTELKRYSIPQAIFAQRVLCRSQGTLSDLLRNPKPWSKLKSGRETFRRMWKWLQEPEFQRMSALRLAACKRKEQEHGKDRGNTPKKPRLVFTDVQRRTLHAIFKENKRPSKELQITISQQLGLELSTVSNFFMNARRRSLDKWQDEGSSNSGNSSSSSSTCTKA
# Procedure, shortened: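 Transiently transfected HepG2 cells expressing cis-regulated reporter transcription units were exposed to chemical for 24 h in a 24-well format. Reporter transcript abundance was determined by fluorescence capillary electrophoresis.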
# [18] = ATG_MRE_CIS: Attagene CIS-FACTORIAL HepG2 Assay for human Metal Responsive Element (MRE) (AID 2282954); details: HepG2 MRE cis-reporter transcription, Attagene multiplex; actives raise or lower the signal
# Procedure, shortened: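 Step one: transfect HepG2 with cis-regulated reporter units. Step two: dose 24 h. Step three: isolate RNA, RT-PCR, 6-FAM label, HpaI digest, capillary electrophoresis. Fit bidirectionally to DMSO.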
# [19] = ATG_PBREM_CIS: Attagene CIS-FACTORIAL HepG2 Assay for human Phenobarbital-responsive Enhancer Module (PBREM) (AID 2282955); details: HepG2 PBREM cis-reporter, Attagene multiplexed transcription; actives raise or lower the signal
# Procedure, shortened: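 HepG2 cells transiently transfected with multiple cis-regulated reporter units measure endogenous transcription factor activity; 24 h compound exposure. Reporter mRNA quantified by RT-PCR, fluorescent labelling, HpaI digestion and capillary electrophoresis; bidirectional fit versus DMSO.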
# [20] = target: Hypoxia-inducible factor 1-alpha (Homo sapiens) (UniProt Q16665); assay: ATG_HIF1a_CIS: Attagene CIS-FACTORIAL HepG2 Assay for human Hypoxia Inducible Factor 1 (HIF1A) (AID 2282951); details: HepG2 Attagene cis-factorial HIF1a reporter transcription; actives raise or lower the signal
# Sequence of Hypoxia-inducible factor 1-alpha (Homo sapiens) (Q16665 whole entry, looked up): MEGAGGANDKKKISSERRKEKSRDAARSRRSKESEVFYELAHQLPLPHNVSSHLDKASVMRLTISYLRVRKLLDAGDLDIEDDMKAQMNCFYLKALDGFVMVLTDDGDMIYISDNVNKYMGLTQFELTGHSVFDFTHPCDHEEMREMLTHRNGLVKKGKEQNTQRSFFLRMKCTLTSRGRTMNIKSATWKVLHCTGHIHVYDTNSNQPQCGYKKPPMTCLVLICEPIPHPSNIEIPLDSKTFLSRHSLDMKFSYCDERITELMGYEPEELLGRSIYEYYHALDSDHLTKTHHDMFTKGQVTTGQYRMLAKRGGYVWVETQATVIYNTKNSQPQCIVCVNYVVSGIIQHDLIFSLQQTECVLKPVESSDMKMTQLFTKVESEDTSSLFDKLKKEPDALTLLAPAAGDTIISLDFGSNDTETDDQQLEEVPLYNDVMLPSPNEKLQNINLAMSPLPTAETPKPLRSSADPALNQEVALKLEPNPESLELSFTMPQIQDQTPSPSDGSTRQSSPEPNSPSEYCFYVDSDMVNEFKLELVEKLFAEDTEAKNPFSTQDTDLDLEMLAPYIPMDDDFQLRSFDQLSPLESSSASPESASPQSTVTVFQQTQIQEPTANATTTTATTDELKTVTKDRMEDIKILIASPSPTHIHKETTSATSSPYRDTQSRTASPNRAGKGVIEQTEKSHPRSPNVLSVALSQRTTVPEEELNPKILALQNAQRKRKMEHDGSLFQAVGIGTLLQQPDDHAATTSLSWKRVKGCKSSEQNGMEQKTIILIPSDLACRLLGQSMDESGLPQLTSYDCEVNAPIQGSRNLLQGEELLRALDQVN
# Procedure, shortened: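 HepG2 cells transiently transfected with multiple cis-regulated reporter transcription units measure endogenous transcription factor activity. After 24 h exposure, reporter mRNA is quantified by RT-PCR with 6-FAM labelling, HpaI digestion and capillary electrophoresis. Bidirectional fitting against DMSO.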
structure (smiles),measurement,setting,value
C=C(CC(=O)O)C(=O)O,outcome,[1],inactive
same,outcome,[2],inactive
same,outcome,[3],inactive
same,outcome,[4],inactive
same,outcome,[5],inactive
same,outcome,[6],inactive
same,outcome,[7],inactive
same,outcome,[8],inactive
same,outcome,[9],inactive
same,outcome,[10],inactive
same,outcome,[11],inactive
same,outcome,[12],inactive
same,outcome,[13],inactive
same,outcome,[14],inactive
same,outcome,[15],inactive
same,outcome,[16],inactive
CCCN(CCC)S(=O)(=O)c1ccc(C(=O)O)cc1,outcome,[1],inactive
same,outcome,[2],inactive
same,outcome,[3],inactive
same,outcome,[4],inactive
same,outcome,[5],inactive
same,outcome,[17],inactive
same,outcome,[6],inactive
same,outcome,[7],inactive
same,AC50,[8],27.3 µM (active)
same,outcome,[11],inactive
same,outcome,[12],inactive
same,outcome,[14],inactive
same,outcome,[15],inactive
same,outcome,[16],inactive
CCc1ccc(O)c(OC)c1,outcome,[1],inactive
same,outcome,[2],inactive
same,outcome,[3],inactive
same,outcome,[4],inactive
same,outcome,[5],inactive
same,outcome,[6],inactive
same,outcome,[18],inactive
same,outcome,[19],inactive
same,outcome,[7],inactive
same,outcome,[8],inactive
same,outcome,[9],inactive
same,outcome,[10],inactive
same,outcome,[11],inactive
same,outcome,[12],inactive
same,outcome,[13],inactive
same,outcome,[14],inactive
same,outcome,[15],inactive
same,outcome,[16],inactive
C[C@H]1O[C@@H](O[C@H]2[C@@H](O)C[C@H](O[C@H]3[C@@H](O)C[C@H](O[C@H]4CC[C@@]5(C)[C@H](CC[C@@H]6[C@@H]5C[C@@H](O)[C@]5(C)[C@@H](C7=CC(=O)OC7)CC[C@]65O)C4)O[C@@H]3C)O[C@@H]2C)C[C@H](O)[C@@H]1O,AC50,[1],0.253 µM (active)
same,AC50,[2],3.3 µM (active)
same,AC50,[3],0.179 µM (active)
same,outcome,[4],inactive
same,outcome,[5],inactive
same,outcome,[17],inactive
same,AC50,[6],0.194 µM (active)
same,AC50,[18],0.182 µM (active)
same,AC50,[7],0.0811 µM (active)
same,AC50,[8],0.271 µM (active)
same,outcome,[9],inactive
same,outcome,[11],inactive
same,AC50,[12],0.042 µM (active)
same,AC50,[13],0.0822 µM (active)
same,AC50,[14],3.54 µM (active)
same,outcome,[15],inactive
same,AC50,[16],1.03 µM (active)
O=c1c(O)c(-c2ccc(O)cc2)oc2cc(O)cc(O)c12,outcome,[1],inactive
same,outcome,[2],inactive
same,outcome,[3],inactive
same,outcome,[4],inactive
same,outcome,[5],inactive
same,outcome,[17],inactive
same,outcome,[6],inactive
same,outcome,[18],inactive
same,outcome,[7],inactive
same,AC50,[8],39.1 µM (active)
same,outcome,[9],inactive
same,outcome,[10],inactive
same,outcome,[11],inactive
same,outcome,[12],inactive
same,outcome,[14],inactive
same,outcome,[15],inactive
same,outcome,[16],inactive
CCCC[P+](CCCC)(CCCC)CCCC,outcome,[1],inactive
same,outcome,[2],inactive
same,outcome,[3],inactive
same,outcome,[4],inactive
same,outcome,[5],inactive
same,outcome,[20],inactive
same,outcome,[17],inactive
same,outcome,[19],inactive
same,outcome,[7],inactive
same,outcome,[8],inactive
same,outcome,[9],inactive
same,outcome,[10],inactive
same,outcome,[11],inactive
same,outcome,[12],inactive
same,outcome,[13],inactive
same,outcome,[14],inactive
same,outcome,[15],inactive
CC(C)(C)CC(C)(C)c1ccc(OCCOCC[N+](C)(C)Cc2ccccc2)cc1,outcome,[1],inactive
same,outcome,[2],inactive
same,outcome,[3],inactive
same,outcome,[4],inactive
same,outcome,[5],inactive
same,outcome,[17],inactive
same,outcome,[6],inactive
same,outcome,[7],inactive
same,outcome,[9],inactive
same,outcome,[11],inactive
same,outcome,[12],inactive
same,AC50,[13],8.35 µM (active)
same,outcome,[14],inactive
same,outcome,[15],inactive
same,AC50,[16],12 µM (active)
CCCCCc1ccco1,AC50,[1],105 µM (active)
same,outcome,[2],inactive
same,outcome,[4],inactive
same,outcome,[5],inactive
same,outcome,[20],inactive
same,outcome,[17],inactive
same,AC50,[6],115 µM (active)
same,outcome,[18],inactive
same,AC50,[7],111 µM (active)
same,AC50,[8],4.15 µM (active)
same,outcome,[9],inactive
same,outcome,[10],inactive
same,outcome,[11],inactive
same,outcome,[12],inactive
same,outcome,[13],inactive
same,outcome,[14],inactive
same,outcome,[15],inactive
same,AC50,[16],70 µM (active)
